Assay results taken from PubChem BioAssay AID2314 (National Center for Advancing Translational Sciences (NCATS), 2010).
The whole screen tested about 300,000 compounds, of which about 37,000 (12%) were called active. The sample as a whole holds a higher share of actives than the screen did. A number with no mark means an inactive call. No stated cut-off is given here; in the data, active means max response mostly above about 13% (no sharp cut-off); inactive means mostly below about 14%.

Experiment: Cycloheximide Counterscreen for Small Molecule Inhibitors of Shiga Toxin; further: read at 38.3 µM for the half of the compounds with a filed dose; 0% is about no effect
Settings: cell reporter, cycloheximide protein synthesis inhibition counterscreen; stronger effect = higher value

Structure (SMILES)	max response
CCC1OC(c2ccc([N+](=O)[O-])cc2)=Nc2ccccc21 (stereo not drawn)	-5.5%
Cc1ccc(S(=O)(=O)N(Cc2cc3ccccc3[nH]c2=O)CC2CCCO2)cc1 (stereo not drawn)	-1.24%
CN1CCN(C(=O)COc2ccc(C(C)(C)C)cc2Br)CC1	-0.455%
O=C(Nc1ncc([N+](=O)[O-])s1)C1COc2ccccc2O1 (stereo not drawn)	49.4% (active)
O=C(Nc1ccc2c(c1)OCO2)c1ccc(N2C(=O)c3ccccc3C2=O)cc1	14.1%
CC(C)(C)C(=O)c1cnc(Nc2ccccc2)s1	44.2% (active)
CCOC(=O)c1cnc(SCc2nc(N)nc(Nc3ccc(OC)cc3)n2)nc1N	19.8%
CCS(=O)(=O)Nc1cccc(-c2cc(-c3ccccc3)c3cc(C)ccc3n2)c1	-0.522%
Cc1ccccc1N1C(=O)C(Oc2ccc(Cl)cc2)C1CNCC1CCCO1 (stereo not drawn)	0.428%
N#Cc1c(-c2ccccc2)nc(SCc2ccc([N+](=O)[O-])cc2)[nH]c1=O	-1.84%
O=C(Cc1cccs1)N/N=C/c1ccc(OCc2ccccc2)cc1	-2.21%
CCC(=O)NC(Nc1nc2ccc(C)cc2s1)(C(=O)OC)C(F)(F)F (stereo not drawn)	1.01%
CCOc1ccc(NC(=O)CCNC(=O)c2ccc(Br)cc2)cc1	17.2%
O=C(Cn1cncn1)N/N=C/c1c2ccccc2cc2ccccc12	10.8%
CC(=O)N(C)c1ccc(NC(=O)C(F)(F)F)cc1	-1.33%
CC1(C)O[C@@H]2C[C@@H]3[C@H]4C[C@@H](F)C5=CC(=O)C=C[C@]5(C)[C@@]4(F)[C@@H](O)C[C@]3(C)[C@]2(C(=O)CO)O1	7.66%
C=CCC(NCc1ccco1)c1ccc(OC)cc1 (stereo not drawn)	1.37%
CCOC(=O)C1=C(C)NC(=O)N(C(C)=O)C1c1ccc(Cl)cc1 (stereo not drawn)	-4.1%
CC(=O)Nc1cccc(NC(=O)CSc2nccn2Cc2ccc(F)cc2)c1	-0.128%
CN1CCN(c2ncc3c(n2)CC(c2ccccc2F)CC3=O)CC1 (stereo not drawn)	-2.88%
Cc1ccc(C(=O)N(CC(=O)NC2CCCC2)c2ccc(F)cc2)s1	-2.41%
O=C(NCc1ccco1)c1ccc([N+](=O)[O-])cc1Cl	-2.66%
OC(COc1ccc2ccccc2c1)CN1CCOCC1 (stereo not drawn)	24% (active)
CSc1ccc(/C=N/NC(=O)c2cccc(Cl)c2)cc1	96.6% (active)
Cc1cc(C(=O)NC2CCN(Cc3ccccc3)CC2)n[nH]1	-5.5%

Structure (SMILES)	max response
COc1ccc(C2=NN(C(=O)CCC(=O)O)C(c3cccs3)C2)cc1OC (stereo not drawn)	-1.52%
C/C(=N/NC(=O)c1ccn(C)n1)c1ccncc1	51.6% (active)
O=C1N=C(N2CCOCC2)S/C1=C\C=C/c1ccccc1	44.4% (active)
CC(C)C[C@H](NC(=O)C1CC(=O)N(c2ccc3c(c2)OCCO3)C1)C(=O)NC1CCCC1 (stereo partly drawn)	6.36%
COc1cc(NC(=O)CN(C)S(=O)(=O)c2ccc3nc(C)sc3c2)cc(OC)c1	-1.04%
CCc1nnc(NS(=O)(=O)c2ccc(NC(=S)NC(=O)c3cccs3)cc2)s1	0.706%
O=C(NCc1nnc(SCC(=O)N2CCCCCC2)o1)c1ccc(F)cc1	-0.334%
CCOc1ccc2nc(C(=O)N3CCCC(C)C3)sc2c1 (stereo not drawn)	105% (active)
O=C(NCCCc1ccccc1)c1cc(COc2c(F)cccc2F)on1	31.8% (active)
Cc1nc([N+](=O)[O-])cn1CC(=O)Nc1ccc(Cl)cc1	-1.69%
CC(=O)Oc1cccc(C(=O)Nc2ccccc2NC(=O)c2cccc(OC(C)=O)c2)c1	4.65%
CCc1nn(CCCC(=O)Nc2ccc(C)cc2C)c(=O)c2cc3occc3n12	0.647%
CCOC(=O)C(C(=O)OCC)C(C#N)c1ccccc1 (stereo not drawn)	-1.71%
CN(C)CCCN=Cc1c(O)n(Cc2ccco2)c(=O)[nH]c1=O	8%
COc1ccc(/C=C(/NC(=O)c2ccco2)C(=O)Nc2ccc(C(C)=O)cc2)cc1	2.87%
Cc1[nH]c2ccccc2c1C(=O)CN1CC(C)CC(C)C1 (stereo not drawn)	-1.83%
Cc1ccc(Oc2cc(NC(=O)CCCn3nc(C)c([N+](=O)[O-])c3C)cc([N+](=O)[O-])c2)cc1	6.56%
COc1ccc(C(=O)C2CCCN(C(=O)c3cc(C)on3)C2)cc1F (stereo not drawn)	1.02%
COc1ccc(S(=O)(=O)N2CCOC2CNC(=O)C(=O)NCc2ccncc2)cc1OC (stereo not drawn)	-2.13%
CCOC(=O)c1c(-c2ccc(C)cc2)csc1/N=C(\C)C1=C(O)c2ccccc2C1=O	11.2% (active)
O=C(COC(=O)CSc1nnc(-c2ccc(Cl)cc2)o1)Nc1cc(Cl)cc(Cl)c1	-1.68%
Cc1noc(/C=C/c2ccco2)c1S(=O)(=O)N1CCC(C(=O)Nc2ccc(Cl)cn2)CC1	14.7%
COc1ccccc1NC(=O)CN(c1ccccc1OC)S(=O)(=O)c1ccccc1	-1.65%
Cc1cccc(NC(=S)Nc2ccc(Br)cc2)c1	18.4%
COC(=O)C1=C(C(=O)c2ccc(C)cc2)C(c2ccccc2)n2nnnc2N1 (stereo not drawn)	2.04%

Structure (SMILES)	max response
N#Cc1ccc(CSc2nnc(-c3ccccn3)n2-c2ccc(Cl)cc2)cc1	-3.26%
NNC(=O)CNC(c1ccccc1)c1cc(Cl)ccc1NC(=O)c1ccccc1 (stereo not drawn)	-3.14%
O=C(N/N=C\c1cc2c(cc1Cl)OCO2)c1ccc(Br)s1	-4.62%
Cn1c(SCC(=O)N2CCCc3ccccc32)nc2ccccc2c1=O	-3.04%
COc1ccc(-c2ccc(CCC(=O)O)n2NC(=O)c2ccc(C(C)(C)C)cc2)cc1	15.2%
CS(=O)(=O)Nc1cccc(C2=NN(C(=O)c3cccc(F)c3)C(c3cccs3)C2)c1 (stereo not drawn)	-2.01%
COc1ccc(C/C(N)=N/OC(=O)c2ccco2)cc1OC	22.4% (active)
CCOC(=O)C1(Cc2ccccc2C)CCCN(S(C)(=O)=O)C1 (stereo not drawn)	2.45%
CCOC(=O)C1CN(S(=O)(=O)c2ccc(F)cc2)C1	1.16%
C/C(=N\NC(=O)NC1CCCCC1)c1ccc(OC(F)F)cc1OC(F)F	9.08%
COc1ccc2[nH]c(C(=O)Nc3ccccc3Cl)cc2c1	36.2% (active)
CC(=O)Nc1ccc(S(=O)(=O)NNC(=O)CCc2ccccc2)cc1	17.5%
CS(=O)(=O)N1CCCC(C(=O)Nc2ccccc2C(F)(F)F)C1 (stereo not drawn)	0.965%
Cc1oc2cc([N+](=O)[O-])c(O)c([N+](=O)[O-])c2c1C(=O)c1ccc(Br)cc1	-7.47%
COc1cccc(OC)c1OCCN1CCN(C(=O)c2ccco2)CC1	-3.58%
CN(C)c1nnnn1-c1ccc(Cl)cc1	-4.44%
CSc1nnc(NC(=O)c2nc(S(=O)(=O)Cc3ccc(C)cc3)ncc2Cl)s1	63.3% (active)
N#Cc1ccc(N2Cc3ccccc3/C2=N/C(=O)Nc2ccc(Cl)cc2)cc1	15%
NC(=O)C1CCN(C(=O)COc2ccc3c4c(c(=O)oc3c2)CCC4)CC1	-1.44%
COc1cccc(-c2nnc(SCCOc3ccc4c(C)cc(=O)oc4c3)o2)c1	-1.4%
COCCNC(=O)c1ccc(N2CCC3(CC2)OCCO3)c([N+](=O)[O-])c1	-2.09%
Clc1ncn(CCOc2ccccc2)c1Cl	-2.48%
O=C(CSc1nc2ccc(Nc3nc(N4CCOCC4)nc(N4CCOCC4)n3)cc2s1)NCc1ccco1	-3.23%
COc1ccc(CNC(=O)c2cc(=O)c3c(C)cc(C)cc3o2)cc1	10.1%
CCOC(=O)C1CCN(C(=O)Cn2nc(C)c3c(C)n(-c4ccccc4)nc3c2=O)CC1	-0.326%

Structure (SMILES)	max response
[2H]C(CCOS(N)(=O)=O)c1ccccc1 (stereo not drawn)	-0.0595%
Cc1cc2nc(-c3ccc(NC(=O)c4cccnc4)cc3)oc2cc1C	32.1% (active)
CC1CCCCC1NC(=O)/C(C#N)=C/C=C/c1ccccc1[N+](=O)[O-] (stereo not drawn)	32.9% (active)
CC1CN(c2nc(Nc3ccccc3)nc(N)c2[N+](=O)[O-])CC(C)O1 (stereo not drawn)	1.21%
Cc1ccc2c(c1)-c1c(ssc1=S)C(C)(C)N2C(=O)CN1C(=O)c2ccccc2C1=O	-4.7%
O=C(Nc1ccccc1)N1CCN(Cc2ccccc2)CC1	21% (active)
CC(C)(C)NS(=O)(=O)c1ccc(NC(=O)C2CCCO2)cc1 (stereo not drawn)	-3.65%
O=C(/C=C/Sc1ncn[nH]1)c1ccc(Cl)cc1	35.4% (active)
O=C(Cn1c(=O)n(CC2CS2)c2ccccc21)N1CCCCC1 (stereo not drawn)	0.367%
CCSc1nc(C)c(CCOc2cccc(C)c2)c(=O)[nH]1	1.14%
Cc1nc(-c2ccccc2)sc1-c1nnc(C2CC2)o1	38.7% (active)
O=C(COC(=O)C1CC2C=CC1C2)Nc1ccccc1 (stereo not drawn)	27.3% (active)
O=S(=O)(Nc1cccc(Oc2ccc(Cl)cc2)n1)c1ccc(F)cc1	-1.16%
CCOCCCN1C(=O)C2C(C(=O)Nc3ccc(OCC)cc3)C3C=CC2(O3)C1C(=O)NC1CCCCC1 (stereo not drawn)	-3.23%
O=[N+]([O-])c1cccc(S(=O)(=O)NCc2ccccn2)c1	-2.36%
CC(C)N(C(=O)Cn1cc(S(=O)(=O)CC(=O)N2CCOCC2)c2ccccc21)C(C)C	2.9%
CCCc1nn(C)c2c(=O)[nH]c(-c3cc(S(N)(=O)=O)ccc3OCC)nc12	-4.06%
O=C(O)C1CC=CC2CCN(C3CCCCC3)C(=O)C21 (stereo not drawn)	-7.95%
CC1CCN(C2=NC(=O)/C(=C/c3cn[nH]c3-c3ccccc3)S2)CC1	20.1%
O=C(Nc1ccc(NC(=O)c2ccco2)c(Cl)c1)c1cccc([N+](=O)[O-])c1	5.37%
O=C(N/N=C/c1ccco1)c1ccc(NC(=O)C2CC2)cc1	2.6%
CCc1ccc(C(=O)NN=C2CCCCCC2)s1	33% (active)
COc1ccc(CCC(C)N2CCc3ccccc3C2)cc1 (stereo not drawn)	1.02%
